The results in this text go back to PubChem BioAssay AID602440 (Sanford-Burnham Center for Chemical Genomics, 2012).

Among all 360,000 compounds or so, about 2,300 (0.64%) were called active. Rule as the data show it: active = inhibition mostly above about 40% (no sharp cut-off); inactive = mostly below about 27%. For the sample, actives were picked, then their nearest neighbours and some compounds at random.

Sequence of Sentrin-specific protease 8 (Homo sapiens) (Q96LD8 whole entry, looked up): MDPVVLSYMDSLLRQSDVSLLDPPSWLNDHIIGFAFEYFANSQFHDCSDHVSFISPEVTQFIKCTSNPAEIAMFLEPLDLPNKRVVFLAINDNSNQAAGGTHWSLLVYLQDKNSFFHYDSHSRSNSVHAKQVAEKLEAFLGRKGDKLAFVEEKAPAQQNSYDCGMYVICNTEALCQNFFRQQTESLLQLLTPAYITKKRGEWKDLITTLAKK

The experiment concerns the target Sentrin-specific protease 8 (Homo sapiens) (UniProt Q96LD8). As to the kind of experiment: human SENP8 protease inhibitors, primary screen, biochemical, fluorescence, Nedd8 protein substrate, uHTS (AID 602440). As to conditions: recombinant SENP8, Nedd8 substrate fluorescence; at 20 µM; hits give high values.
By inhibition is commonly meant the relative decrease from the control value, in per cent. Turning to `CC1CCN(c2ccc([N+](=O)[O-])c(SCCO)c2)CC1`, the inhibition was 40.3% (active). In the case of `Cc1oc2c(c1C(=O)N1CCOCC1)C(=O)c1ccccc1C2=O`, the inhibition is 61.3% (active). In the case of `COc1ccc(NC(=O)CSc2nncc(=O)n2N)cc1OC` it was 8% (inactive). Turning to `CC(=O)NC(Cc1ccc(F)cc1)C(=O)O` (configuration not stated), the inhibition was 2% (inactive). For the compound `CCOC(=O)c1ccc(N2C(=O)CC(N(C)Cc3ccccc3)C2=O)cc1` (configuration not stated), the inhibition is 46.8% (active). In the case of `COC(=O)C1=C(C(=O)OC)C(c2cc([N+](=O)[O-])ccc2O)c2sc(=O)[nH]c2S1` (configuration not stated) it was 38.8% (inactive); in that of `COc1cc(N2CCCC2)c(OC)cc1/C=C(/C#N)c1cccc(Br)c1`, 75.3% (active); in that of `CC(C)c1nc2oc3c(N4CCN(C)CC4)ncnc3c2c2c1CCC2`, -130% (inactive). Take `Cc1cc([N+](=O)[O-])c(N2CCC[C@@H]2C(=O)O)c([N+](=O)[O-])c1`: the inhibition was 2.1% (inactive).

As for `O=C(COc1ccccc1)N1CCc2ccccc2C1`, the inhibition was 42.5% (active). As to `O=C(CCNC(=O)c1ccc(Br)cc1)NCC(c1ccco1)N1CCCCC1` (configuration not stated), the inhibition was 10.5% (inactive). Turning to `O=C1CCCC(O)=C1N=Nc1ccc2ncsc2c1`, the inhibition was 7.1% (inactive). Turning to `COc1ccc(OC)c(NC(=O)c2ccc3c(c2)CCN3S(C)(=O)=O)c1`, the inhibition was 3% (inactive). In the case of `O=C(NCCN1CCOCC1)C1CCN(S(=O)(=O)c2ccccc2)CC1` it was 18% (inactive); in that of `CCCC(O)(c1ccc(OC)cc1)C(CN(C)C)c1ccccc1` (configuration not stated), 10.7% (inactive). In the case of `Cc1ccc(S(=O)(=O)N[C@H](CO)C(C)C)cc1` it was 11.7% (inactive); in that of `COC(=O)CNC(=O)c1ccc2c(c1)S(=O)(=O)c1ccccc1C2=O`, 23.2% (inactive); in that of `Cc1ccc(C(=O)N/C(=C/c2ccc(-c3cccc([N+](=O)[O-])c3)o2)C(=O)NCCCN(C)C)cc1`, 51.7% (active).

With `CCOC(=O)C(CC)Sc1ncnc2c1nnn2-c1ccc(F)cc1` (configuration not stated), the inhibition was 40.3% (active). For `NC(=O)C1CCN(CC(O)CSc2ccc(F)cc2)CC1` (configuration not stated), the inhibition was 17% (inactive).

As for `CC(CCn1cccn1)NC(=O)CCc1nnc(CCc2ccccc2)o1` (configuration not stated), the inhibition was 7.6% (inactive). Consider `CCCCN1CC(C)(C)[C@H](CC(=O)Nc2ccc(Br)cc2)C1=O`, for which the inhibition is 15.8% (inactive). For `COc1ccc2c(c1)C(C)=CC(C)(C)N2C(=O)Nc1ccccc1`, the inhibition is -486% (inactive). In the case of `Clc1ccc(C2=CSC3=Nc4cccc5cccc(c45)N23)cc1`, the inhibition is 70.7% (active). As to `CC(C)C(NC(=O)c1c(F)cccc1F)C(=O)NCc1ccncc1` (configuration not stated), the inhibition is -7.7% (inactive). In the case of `O=C(c1cccc(F)c1)N1CCN(c2ccc([N+](=O)[O-])c3cccnc23)CC1` it was 41.3% (active).

Consider `CC(C)CC(=O)N=C1SC2CS(=O)(=O)CC2N1CCc1ccccc1` (configuration not stated), for which the inhibition is 42% (active).

For `CS(=O)(=O)c1ccc(C(=O)OCC(=O)NNC(=O)COc2ccc(Cl)cc2)cc1`, the inhibition was 11.8% (inactive).

For `NC1=CC(=O)C(=O)c2cccnc21`, the inhibition was 95% (active). With `Cc1c(CC(=O)N2CCN(C(=O)C3COc4ccccc4O3)CC2)c(=O)oc2c(O)c(O)ccc12` (configuration not stated), the inhibition is -291% (inactive). For `O=C(CNCc1ccc(Cl)cc1)Nc1cccc(C(=O)O)c1`, the inhibition was 23% (inactive).

`CCc1cccc(C)c1NC(=O)COC(=O)Cc1ccsc1`: the inhibition was -35.2% (inactive). Regarding `COc1ccc2c(c1)c(=Cc1ccc(N(C)C)cc1)c1cc(-c3ccccc3)[n+](C)n12`, the inhibition was -127% (inactive). Regarding `COc1cc(C(=O)NC2CCN(Cc3ccccc3)CC2)cc(Cl)c1OC(C)C`, the inhibition is 3.3% (inactive).

Consider `Cc1ccc(F)cc1NC(=O)c1cccc(N(C)C)c1`, for which the inhibition was -82.7% (inactive). Regarding `O=C(O)c1cc(S(=O)(=O)Nc2ccc3cn[nH]c3c2)ccc1Br`, the inhibition is -90.8% (inactive). Turning to `O=c1[nH]n2c(=O)c3c([nH]c2c1N=Nc1ccccc1)CCC3`, the inhibition was 46.3% (active). With `CN(C)c1nc(N)nc(Cn2nnc(-c3ccc(C(F)(F)F)cc3)n2)n1`, the inhibition is 17.2% (inactive).

Turning to `Cc1ccc(NC(=S)N(CCN(C)C)Cc2cccs2)cc1C`, the inhibition was 19.3% (inactive). For the compound `O=C(CCN1CCCCC1)Nc1ccc(F)c(F)c1`, the inhibition is 19.3% (inactive). On to `CCN(C(=O)COc1cccnc1[N+](=O)[O-])C1CCS(=O)(=O)C1` (configuration not stated), for which the inhibition was 11.8% (inactive).

Regarding `NC(=O)c1ccc(N2CCOCC2)nc1`, the inhibition was 10.6% (inactive). Regarding `Cc1cc(C)nc(N/N=C/c2ccc([N+](=O)[O-])o2)n1`, the inhibition was 45.8% (active). As for `O=C(NCCNc1ccccc1[N+](=O)[O-])c1ccccc1F`, the inhibition was 19.2% (inactive). For the compound `CCN(CC(=O)NC(C)C)C(=O)c1cc(S(=O)(=O)N2CCCCC2)ccc1N1CCCCC1`, the inhibition is 2.8% (inactive).

As for `C/C=N/NC(=O)CCCC(=O)N/N=C/C`, the inhibition was 6.6% (inactive).

Consider `CCN(CC)CCOC(=O)c1ccc(NC(=O)CNC(=O)c2ccccc2)cc1`, for which the inhibition is 7% (inactive). With `COCCNc1nc(-n2nc(C)cc2C)nc2sc3c(c12)CCCC3`, the inhibition was -415% (inactive). Then `Cc1c(NC(=O)Nc2cccc([N+](=O)[O-])c2)c(=O)n(-c2ccccc2)n1C`, with 9.3% (inactive). In the case of `CN1C(=O)/C(=C/C=C2\SCCN2C)OC1=S` it was 43.8% (active).

As to `O=C(CCC1CCCC1)N=C1SC2CS(=O)(=O)CC2N1Cc1ccccc1` (configuration not stated), the inhibition was 8.9% (inactive). As for `C=CCOc1ccc(C(=O)Nc2ccccc2C(=O)N2CCCC2)cc1`, the inhibition is 0.4% (inactive). For the compound `COc1cc(CN2CCCN(C)CC2)c([N+](=O)[O-])cc1OC`, the inhibition was 11.8% (inactive). As to `CCOC(=O)c1ccc2c(c1)nc(C)n2CC`, the inhibition was 17.4% (inactive). In the case of `CCOC(=O)N1CCN(c2c(NCCCN3CCCC(C)C3)c(=O)c2=O)CC1` (configuration not stated) it was 21.3% (inactive). As for `C/C(=N/NC(=O)c1ccc(Br)o1)c1ccc(C)o1`, the inhibition was -3.6% (inactive). Take `CCc1ccc(C(=O)NC(=S)Nc2ccccc2N2CCOCC2)cc1`: the inhibition was 30.3% (inactive). Then `CCC(C)NC(=O)c1ccc(NC(=O)CC2SC(N3CCCCC3)=NC2=O)cc1` (configuration not stated), with 0.4% (inactive); and `CCCCN1CC(N2CCN(Cc3cccc(C)c3)CC2)CS1(=O)=O` (configuration not stated), with 12.1% (inactive).

With `O=C1NC(=O)C2C1C(c1ccc([N+](=O)[O-])cc1)=NN2Cc1ccccc1` (configuration not stated), the inhibition was -27.9% (inactive). Take `CC(C)(C)CN1CCNC(=O)C1CC(=O)NC1Cc2ccccc2C1` (configuration not stated): the inhibition was -47.4% (inactive). `COc1cc(OC)cc(C(=O)NCC(=O)OCc2csc(-c3ccccc3)n2)c1`: the inhibition is 15.3% (inactive). In the case of `Nc1ncnc2c1ncn2[C@@H]1O[C@H](CNC(=O)[C@H](N)Cc2cccnc2)[C@@H](O)[C@H]1O` it was 6.7% (inactive); in that of `O=C1NC(c2ccccc2)CCC1(Cl)Cl` (configuration not stated), 14.1% (inactive); in that of `O=C(CCNC(=O)c1ccc([N+](=O)[O-])cc1)NC1CCCCC1`, 15.8% (inactive). `CCCCNC(=O)C(C)N(CCN(C)C)C(=O)CCCN1C(=O)NC(c2ccc(Cl)cc2)C(C(=O)OCc2ccccc2)=C1C` (configuration not stated): the inhibition was 12.8% (inactive). In the case of `COC(=O)c1cc(NC2c3ccccc3C(=O)N2c2ccc(Cl)cn2)cc(C(=O)OC)c1` (configuration not stated) it was -28% (inactive); in that of `OC(COCC1COc2ccccc2O1)CN1CCN(c2ccc(F)cc2)CC1` (configuration not stated), 16.7% (inactive); in that of `Cc1cc(NC(=O)COC(=O)COc2ccc(Cl)cc2C)c([N+](=O)[O-])cc1C`, 7.4% (inactive). For the compound `CCN(CC)C(=O)CC1(c2ccccc2OC)CCOC(C(C)C)C1` (configuration not stated), the inhibition is 4% (inactive).

Take `O=C(CN1CCN(c2cccc(Cl)c2)CC1)Nc1ccc(S(=O)(=O)N2CCOCC2)cc1`: the inhibition was 15% (inactive). In the case of `COc1cc(NC(=O)COC(=O)c2ccc([N+](=O)[O-])s2)cc(OC)c1OC`, the inhibition is 26.8% (inactive). On to `COCC1CCCN(Cc2cn[nH]c2-c2cc3ccccc3o2)C1` (configuration not stated), for which the inhibition was 9.9% (inactive). `CCC(=O)N1CCC(C(N)=O)(N2CCCCC2)CC1`: the inhibition is 23.1% (inactive). `Cc1nc(SCC(=O)c2ccccc2)c([N+](=O)[O-])[nH]1`: the inhibition was 41.9% (active). Take `COc1ccc(C(C(=O)NC2CCCCC2)N(C(=O)Cc2c[nH]c3ccccc23)c2ccccc2)cc1OC` (configuration not stated): the inhibition is -12.6% (inactive). Then `CCCc1c(-c2ccccc2F)ncn1Cc1ccccc1OC`, with 2.7% (inactive); and `COc1ccccc1NC(=O)C1=C(C)Nc2nnnn2C1c1cccc(Br)c1` (configuration not stated), with 6% (inactive); and `CN(C)c1ccc(S(=O)(=O)NCC(=O)NCC2CCCCC2)cc1[N+](=O)[O-]`, with 11.6% (inactive). Turning to `O=[N+]([O-])c1c(NCCO)cc(Sc2nc3ccccc3s2)c2nonc12`, the inhibition is 75.9% (active). As for `COc1ccc(S(=O)(=O)Nc2ccc3cn[nH]c3c2)cc1[N+](=O)[O-]`, the inhibition is 45.4% (active). For the compound `COc1ccc(NC(=O)/C(N=Nc2cccc(S(=O)(=O)Nc3ccc(SC(F)F)cc3)c2)=C(\C)O)cc1`, the inhibition was 38.3% (active). As for `CC1CCCC(N2CCN(C(=O)c3ccc(F)cc3)CC2)C1` (configuration not stated), the inhibition is 7.2% (inactive).

Regarding `C=CCOc1ccc(/C=C2\SC(=S)N(CCC(=O)O)C2=O)cc1`, the inhibition was 40.8% (active). Then `O=[N+]([O-])c1ccc(N2CCN(S(=O)(=O)c3ccccc3)CC2)cc1N1CCc2ccccc2C1`, with -132% (inactive); and `O=C(C/C(=N\NC(=O)c1ccccc1Br)C(F)(F)F)c1cccs1`, with 25.6% (inactive). In the case of `O=S(=O)(O)CCN1CCOCC1`, the inhibition was 24.3% (inactive).

For `Cc1ccc2nc(Nc3ncc4c(n3)CC(C)(C)CC4=O)nc(C)c2c1`, the inhibition is -28.2% (inactive). In the case of `CN1CCN(/N=C2/C(=O)Nc3ccc([N+](=O)[O-])cc32)CC1` it was 23.5% (inactive); in that of `O=C1CC(c2ccccc2)=NN1c1ccc([N+](=O)[O-])cc1`, 71.2% (active). `CN(C)c1nc(NN)nc(Nc2ccc(F)cc2)n1`: the inhibition was 12.3% (inactive).

Regarding `CC1CCN(c2ccc3c(c2)S(=O)(=O)c2cc(C(=O)O)ccc2C3=O)CC1`, the inhibition was -15.6% (inactive).
